Data reported in the supplement of paper PMC10732440.
± gives the standard deviation of the averaged measurements.

Tested on: Caenorhabditis elegans N2 infected with Nematocida parisii ERTm1
Assay: progeny production relative to DMSO uninfected control; higher = more progeny despite microsporidia infection (inhibition of infection with low host toxicity)
Conditions: infection time 6 days
How it was run: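 In 96-well plates holding K-medium, E. coli OP50 and 15,000 N. parisii spores/μL, 100 wild-type C. elegans L1 larvae per well were exposed to compound at 100 μM or 40 μM in 1% DMSO for 6 days with shaking at 21°C. Worms were then stained with Rose Bengal, scanned and counted with WorMachine, with three runs per compound and dose. Each value is progeny production as a percentage of the spore-free vehicle condition, averaged over replicates.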

SMILES: C=CCN(C(=O)OCc1ccc([N+](=O)[O-])cc1)C1CCN(CC[C@](C)(CN(C)S(=O)(=O)c2ccccc2)c2ccccc2)CC1
- progeny production (40 µM): 3.88 ± 1.4%
- progeny production (100 µM): 5.72 ± 2.3%

SMILES: CC(C)Oc1ccc(-n2cnc3cc(/C=C\c4ccc(C(C)(C)O)cc4)ccc32)cc1
- progeny production (40 µM): 5 ± 1.6%
- progeny production (100 µM): 10.6 ± 2%

SMILES: COc1ccc(C2CNC(=O)C2)cc1OC1CCCC1 (centres undefined)
- progeny production (40 µM): 4.65 ± 2.2%
- progeny production (100 µM): 11.2 ± 9.9%

SMILES: CC(C)Nc1ncnc2c1cnn2-c1ccc(Cl)cc1
- progeny production (40 µM): 8.31 ± 1.1%
- progeny production (100 µM): 4.15 ± 2.5%

SMILES: C[C@H](NC(=O)C(=O)Nc1ccccc1C(C)(C)C)C(=O)N[C@@H](CC(=O)O)C(=O)COc1c(F)c(F)cc(F)c1F
- progeny production (40 µM): 5.12 ± 0.88%
- progeny production (100 µM): 15 ± 11%

SMILES: O=C(O)[C@H]1C2CCC(CC2)[C@@H]1Nc1nc(-c2c[nH]c3ncc(F)cc23)ncc1F
- progeny production (40 µM): 8.03 ± 4.7%
- progeny production (100 µM): 14.2 ± 12%

SMILES: COc1ccc(NC(=O)c2cc3ccccn3n2)cc1
- progeny production (40 µM): 9 ± 5.7%
- progeny production (100 µM): 13.6 ± 6%

SMILES: Nc1cc(N)c2nc(-c3ccccc3)c(Nc3ccc(F)cc3)nc2c1
- progeny production (40 µM): 4.57 ± 1.7%
- progeny production (100 µM): 23.5 ± 17%

SMILES: CCc1ccccc1OCCN1CCCCCC1
- progeny production (40 µM): 7.17 ± 1.6%
- progeny production (100 µM): 20.2 ± 6%

SMILES: CN(C)CCCNC(=O)c1ccc(-c2cc(O)c3ncccc3c2)cc1
- progeny production (40 µM): 5.74 ± 3.9%
- progeny production (100 µM): 10.5 ± 6.4%

SMILES: O=C(/C(=C/c1ccc(Cl)cc1Cl)n1ccnc1)c1ccc(Cl)cc1
- progeny production (40 µM): 24.5 ± 2.2%
- progeny production (100 µM): 89.8 ± 17%

SMILES: CN(O)C(=O)c1cc2c(CN3CCC[C@H]3C(N)=O)cn(Cc3ccc(F)cc3)c2cn1
- progeny production (40 µM): 3.84 ± 1.6%
- progeny production (100 µM): 11.1 ± 4.5%

SMILES: Clc1ccc(COC(Cn2ccnc2)c2ccc(Cl)cc2Cl)c(Cl)c1 (centres undefined)
- progeny production (40 µM): 4.89 ± 1.7%
- progeny production (100 µM): 8.86 ± 1.6%

SMILES: CC(C)n1cnc2c(NCc3ccccc3)nc(NCc3ccccc3)nc21
- progeny production (40 µM): 7.59 ± 5.2%
- progeny production (100 µM): 12.1 ± 7.2%

SMILES: C[C@@H](NC(=O)c1ccccc1-c1ccccc1)B(O)O
- progeny production (40 µM): 3.09 ± 1.4%
- progeny production (100 µM): 21.8 ± 15%

SMILES: COc1ccc2c(c1)cc(CNC(=O)c1cc3ccccc3o1)n2CC(=O)O
- progeny production (40 µM): 3.92 ± 2.4%
- progeny production (100 µM): 17.7 ± 17%

SMILES: Clc1ccc(Cn2c(CN3CCCC3)nc3ccccc32)cc1
- progeny production (40 µM): 3.41 ± 1.9%
- progeny production (100 µM): 6.88 ± 1.8%

SMILES: Oc1ccc(NCc2ccccc2OCc2ccccc2)cc1
- progeny production (40 µM): 5.72 ± 3.1%
- progeny production (100 µM): 8.25 ± 6.3%

SMILES: CC1(C)CC(NC(=O)C(=O)Nc2ccc(Cl)cc2)CC(C)(C)N1
- progeny production (40 µM): 2.32 ± 0.043%
- progeny production (100 µM): 8.19 ± 5.5%

SMILES: CCC[C@H](NC(=O)[C@@H]1[C@H]2CCC[C@H]2CN1C(=O)[C@@H](NC(=O)[C@@H](NC(=O)c1cnccn1)C1CCCCC1)C(C)(C)C)C(=O)C(=O)NC1CC1
- progeny production (40 µM): 9.24 ± 1.8%
- progeny production (100 µM): 10.3 ± 1.3%

SMILES: Cc1ccc(Oc2ccccc2-c2csc(N=C3NCCCN3)n2)c(C)c1
- progeny production (40 µM): 4.22 ± 1.2%
- progeny production (100 µM): 14.8 ± 12%

SMILES: CC(C)c1ccc(COc2cccc(-c3cc([S+](C)[O-])c(C#N)c(=O)[nH]3)c2)cc1 (centres undefined)
- progeny production (40 µM): 2.96 ± 1.6%
- progeny production (100 µM): 21.4 ± 25%

SMILES: CCOC(=O)Nc1cc(NC(C)CC(C)CN(CC)CC)c2nc(-c3ccccc3)c(-c3ccccc3)nc2n1 (centres undefined)
- progeny production (40 µM): 2.55 ± 1%
- progeny production (100 µM): 13.3 ± 9.8%

SMILES: CCOc1noc2cc(OCCC3CCN(c4ccc(C)nn4)CC3)ccc12
- progeny production (40 µM): 4.43 ± 1.4%
- progeny production (100 µM): 17.1 ± 11%

SMILES: COc1ccc2nc(-c3ccccc3)cc(O)c2c1
- progeny production (40 µM): 10.7 ± 7.9%
- progeny production (100 µM): 8.32 ± 3.4%

SMILES: CCNC(=O)Nc1cc(-c2ccccc2)c(-c2cncc(C(=O)O)c2)cn1
- progeny production (40 µM): 3.89 ± 0.4%
- progeny production (100 µM): 28.1 ± 28%

SMILES: CC(C)Oc1ccc(-c2nc(-c3cccc4c3CC[C@@H]4NCCO)no2)cc1C#N
- progeny production (40 µM): 3.24 ± 0.4%
- progeny production (100 µM): 4.7 ± 2.8%

SMILES: Cc1ccc(S(=O)(=O)Nc2cccc3cccnc23)cc1
- progeny production (40 µM): 6.57 ± 3.6%
- progeny production (100 µM): 7.42 ± 4.3%

SMILES: C/C(=N\NC(=O)C1CC1c1ccccc1)c1ccc(NC(=O)c2ccco2)cc1 (centres undefined)
- progeny production (40 µM): 2.3 ± 0.95%
- progeny production (100 µM): 6.87 ± 1.1%

SMILES: Nc1nc(F)nc2c1ncn2[C@H]1O[C@@H](CO)[C@H](O)[C@@H]1O
- progeny production (40 µM): 2.33 ± 1%
- progeny production (100 µM): 4.1 ± 1.2%

SMILES: Oc1c(C(Nc2ccccn2)c2ccccc2)ccc2cccnc12 (centres undefined)
- progeny production (40 µM): 8.66 ± 7.6%
- progeny production (100 µM): 9.12 ± 7.2%

SMILES: O=C(/C=C/n1cnc(-c2cc(C(F)(F)F)cc(C(F)(F)F)c2)n1)NNc1cnccn1
- progeny production (40 µM): 7.43 ± 4%
- progeny production (100 µM): 14.1 ± 2.6%

SMILES: COc1cccc(N2CCN(C3=Nc4c(F)cccc4[C@H](CC(=O)O)N3c3cc(C(F)(F)F)ccc3OC)CC2)c1
- progeny production (40 µM): 6.01 ± 2.9%
- progeny production (100 µM): 14.7 ± 7.5%

SMILES: O=C(Nc1ccccc1C(=O)O)c1cccc(Oc2ccccc2)c1
- progeny production (40 µM): 3.52 ± 1.3%
- progeny production (100 µM): 16.2 ± 14%

SMILES: O=C(NCCN1CCCCC1)c1cccc(C(F)(F)F)c1
- progeny production (40 µM): 5.09 ± 1.5%
- progeny production (100 µM): 18.2 ± 16%

SMILES: CC(C)(C)OC(=O)NCc1ccc(C(=O)N[C@H]2CCOC2=O)cc1
- progeny production (40 µM): 5.57 ± 4.2%
- progeny production (100 µM): 24.3 ± 18%

SMILES: Cc1nc(N(C)C(=O)Cc2ccc(-c3ccccn3)cc2)sc1S(N)(=O)=O
- progeny production (40 µM): 3.86 ± 0.4%
- progeny production (100 µM): 12.9 ± 8.8%
